HEK293 viab: cell viability loss counter-screen; HEK-293-SNCA-luc viability, GF-AFC fluorescence, 24 h; Potency, µM (series often up to 57.1 µM), most hits filed as cytotoxic; actives 0.12% (n = 150,000); AID 1671193; also: nearly all actives have a fitted effect of over 30% in size
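HEK-293-SNCA-luc cells (1500/well) plated 24 h, then exposed 24 h to a dilution series; GF-AFC added 30 min at 37C, fluorescence 405/540 nm; normalised to medium-only and DMSO wells, Hill fit.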
KDM5B inh: inhibitors of human KDM5B histone demethylase. KDM5B demethylase, FDH-coupled NADH fluorescence (FDH is formaldehyde dehydrogenase). Potency, µM (highest dose often 57.7 µM), hits mostly inhibitors. actives 2.6% (n = 220,000). AID 1347165; also: nearly all actives have a fitted effect of over 70% in size
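Inhibition is measured as reduced NADH fluorescence generation from FDH coupling to formaldehyde release. Truncated KDM5BΔAP at 200 nM final acts on H3K4me3 peptide (12.5 µM in substrate mix) in pH 7.5 HEPES buffer with Tween-20, 30 min, room temperature.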
IP6K1 inh: blocks human inositol hexakisphosphate kinase 1 | Q92551 | IP6K1 kinase, ADP-Glo luminescence, 2 h; hits give low values | activity change, % (series mostly up to about 58 µM) | actives 0.81% (n = 140,000); in the data active = activity change below about -25%
Target sequence (Q92551 whole entry, looked up): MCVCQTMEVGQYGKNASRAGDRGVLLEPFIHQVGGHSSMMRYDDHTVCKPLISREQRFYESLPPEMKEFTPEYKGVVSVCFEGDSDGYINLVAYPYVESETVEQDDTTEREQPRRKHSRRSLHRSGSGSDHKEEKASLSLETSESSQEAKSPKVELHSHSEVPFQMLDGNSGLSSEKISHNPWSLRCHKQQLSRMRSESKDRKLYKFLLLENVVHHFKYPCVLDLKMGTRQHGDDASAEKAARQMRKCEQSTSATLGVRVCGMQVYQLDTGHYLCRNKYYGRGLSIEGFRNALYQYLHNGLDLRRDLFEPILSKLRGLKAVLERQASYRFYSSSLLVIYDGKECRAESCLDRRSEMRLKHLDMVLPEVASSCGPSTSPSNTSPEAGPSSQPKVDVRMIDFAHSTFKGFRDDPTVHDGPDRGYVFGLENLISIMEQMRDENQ
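ADP-Glo luminescence measures ADP made by human IP6K1 during a 2 h RT reaction with ATP/IP6 (mix at 1.3 mM/130 uM); top library doses 57.5 and 19.1 uM final.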
SNCA expr inhib: inhibitors of alpha-synuclein (SNCA) gene expression; HEK-293 SNCA-luciferase knock-in, luminescence, 24 h; Potency, µM (titrated, usually from 57.2 µM), usual class: inhibitors; actives 0.17% (n = 140,000); AID 1671194; also: nearly all actives have a fitted effect of over 45% in size
Of the large screens only hits and unclear results are named; the others gave an inactive call; ! = not active in a repeat. Sampled rows, rich in hits. Any-hit rate of the full collection: about 2.8%. Unless noted, calls follow the shape of the dose curve; as a rule, active = well fitted curve in the direction sought with a large enough effect; inconclusive = small, poorly fitted or top-dose-only effect, or another doubt; inactive = no such curve, though single readings can be large; an effect the other way counts as inactive or inconclusive.

Cc1noc(C)c1-c1cc2c(cc(C)n2CCN(C)C)c(-c2cccc(O)c2)n1	none
CC1(COCC2CC2)COc2ccc(C(=O)Nc3ccccc3)cc2N1 (stereo not drawn)	KDM5B inh 25µM
O=C1CCN(C(=O)c2ccsc2)CCCC(C(=O)N2CCN(c3ccccn3)CC2)CCN1 (stereo not drawn)	KDM5B inh 20µM
O=c1oc2ccc(Br)cc2cc1-c1csc(Nc2c(F)cccc2F)n1	none (no result: HEK293 viab, IP6K1 inh, SNCA expr inhib)
N#C/C(=C\c1ccccc1OCc1ccccc1F)C(=O)Nc1ccccc1C(F)(F)F	none (no result: HEK293 viab, IP6K1 inh, SNCA expr inhib)
Cc1ccc(S(=O)(=O)CC(=O)c2ccc(F)cc2)cc1C	none (no result: HEK293 viab, IP6K1 inh, SNCA expr inhib)
CCOC(=O)CN1CCCC1c1ccc(C(=O)NCCn2ccnc2)s1 (stereo not drawn)	KDM5B inh 28.2µM
COc1ccc(Nc2nccc3c(=O)cc(N4CCOCC4)oc23)cn1	HEK293 viab inconclusive, KDM5B inh 32µM, SNCA expr inhib inconclusive
O=C(O)Cn1cc(C(C(=O)O)N2CCN(Cc3ccccc3)CC2)c2ccc(Cl)cc21 (stereo not drawn)	none (no result: HEK293 viab, IP6K1 inh, SNCA expr inhib)
COc1ccc(/C=C/c2ccc3c(c2)C(=O)N2CC[C@H](NC(=O)CCC(=O)O)[C@H]2C(=O)N3)cc1	KDM5B inh 28.2µM
CC1(CCCCc2ccccc2)COc2ccc(C(=O)NCc3ccncc3)cc2N1 (stereo not drawn)	KDM5B inh 32µM
Cc1ccc(C(=O)N2CCN(c3nccc(Nc4ccccc4Cl)n3)CC2)cc1	HEK293 viab inconclusive (no result: KDM5B inh)
O=C(O)CCc1ccnc(N2CCCC2)c1	KDM5B inh inconclusive
Cc1nc2ncccn2c1C(=O)N1CCn2nc(CO)cc2C1	KDM5B inh 32µM
C=C(C=O)[C@]1(O)C[C@@]2(C)C(=CC1=O)C=C[C@H](OC(=O)/C=C/C=C/[C@H](C)CC)[C@@H]2C	HEK293 viab 8.22µM (no result: KDM5B inh, SNCA expr inhib)
CCc1noc(-c2cccn3c(CNC(=O)c4ccc(OC)cc4)nnc23)n1	KDM5B inh inconclusive
COc1ccc(-c2cnc3[nH]cc(CC(=O)NCCc4ccccn4)c3c2)cc1	KDM5B inh 35µM
COc1ccccc1N1CCN(S(=O)(=O)c2c(C)sc3ncn(CC(=O)Nc4ccccc4F)c(=O)c23)CC1	SNCA expr inhib 2.5µM
O=C(COC(=O)COc1ccc2c(c1)CCC2)NC1CCCCC1	none (no result: HEK293 viab, IP6K1 inh, SNCA expr inhib)
COc1ccc(S(=O)(=O)N2CCOCC2)cc1NC(=O)c1cccc(CN2CCCC2=O)c1	none (no result: HEK293 viab, IP6K1 inh, SNCA expr inhib)
CC1=C[C@@H](CNC(=O)c2cnccn2)[C@H](C(C)C)C[C@H]1Cc1nc2ccc(F)cc2[nH]1	HEK293 viab inconclusive, KDM5B inh inconclusive
CCOC(=O)c1sc(NC(=O)C2CC(=O)N(c3ccc(C)c(C)c3)C2)nc1C (stereo not drawn)	none (no result: HEK293 viab, IP6K1 inh, SNCA expr inhib)
CCc1[nH]ncc1C(=O)N[C@H]1CC[C@H](Nc2nccc(-c3ccccn3)n2)C1	KDM5B inh 13µM
CC(=O)N(C)C1(c2ccccc2)CCN(CCC[C@]2(c3ccc(Cl)c(Cl)c3)CCCN(C(=O)c3ccccc3)C2)CC1	HEK293 viab 2.2µM!, SNCA expr inhib 1.7µM (no result: KDM5B inh)
O=C(CCc1cc2n(n1)CCCNC2)N1CCCC(c2nnc3ccccn23)C1 (stereo not drawn)	KDM5B inh 11µM
COc1ccc(S(=O)(=O)N2CC[C@@H](CC(=O)O)[C@@H](CC3=NCCc4cc(OC)c(OC)cc43)C2)cc1	none
CC(Sc1n[nH]c(=O)n1C1CC1)C(=O)c1ccc(F)cc1 (stereo not drawn)	none (no result: HEK293 viab, IP6K1 inh, SNCA expr inhib)
COc1ccc(-c2cc3nc4c(c(=O)n3[nH]2)CN(C(=O)c2ccncc2)CC4)cc1	SNCA expr inhib inconclusive
O=C(c1nc(-c2ccsc2)c2ccccn12)N1CCOCC1	KDM5B inh 35µM
CCCNc1c(NC(=O)Nc2ccc(C)c(Cl)c2)c(=O)oc2ccccc12	none (no result: HEK293 viab, IP6K1 inh, SNCA expr inhib)
Cc1nc2ncccn2c1C(=O)N1CCC(c2[nH]ncc2-c2ccccc2)CC1	KDM5B inh 28µM
O=C(c1ccc2cc[nH]c2c1)N1CCC2(CC1)N=C(c1cccc(Br)c1)NO2	KDM5B inh 28µM, SNCA expr inhib inconclusive
O=C(Cn1ccn2nc3c(c2c1=O)CCCC3)NCc1ccccc1	KDM5B inh 25µM, SNCA expr inhib inconclusive
COc1ccc(C(=O)NCCn2ccn3nc(-c4ccc(F)cc4)cc3c2=O)cn1	KDM5B inh 25.1µM
Cc1n[nH]c(C)c1S(=O)(=O)N1CCC(C)CC1	none (no result: HEK293 viab, IP6K1 inh, SNCA expr inhib)
COc1ccc(C2CCCN2C(=O)NCCn2ccnc2)cc1OC (stereo not drawn)	none (no result: HEK293 viab, IP6K1 inh, SNCA expr inhib)
O=C(NCCCN1CCN(c2ccc(F)cc2)CC1)C1COc2ccccc2C1 (stereo not drawn)	none
Cc1cccc(OCC(=O)NCc2nnc3ccc(-c4ccc(F)cc4)nn23)c1	KDM5B inh 35µM
Cc1ccc(C)c(C(NC(=O)c2cccc(Cl)c2)c2cccnc2)c1 (stereo not drawn)	none (no result: HEK293 viab, IP6K1 inh, SNCA expr inhib)
COc1cc(OC)cc(-c2onc(C)c2C(=O)NCCC(c2ccccc2)c2ccccc2)c1	KDM5B inh 32µM
Cc1ccc(C#N)c(NCc2cccnc2Oc2cccc(C(F)(F)F)c2)n1	KDM5B inh 25µM
O=C(NCCNC(=O)c1ccc(-c2cccc(C(F)(F)F)c2)cc1)c1ccncc1	none (no result: HEK293 viab, KDM5B inh, SNCA expr inhib)
COc1ccccc1N1CCN(C(=O)c2noc3c2CCc2sccc2-3)CC1	none (no result: HEK293 viab, IP6K1 inh, SNCA expr inhib)
CC(C)CNC(=O)c1ccc2c(c1)NC(C)(COc1ccc3[nH]ccc3c1)CO2 (stereo not drawn)	KDM5B inh 32µM
COc1cccc(C(=O)NCc2nnc3c(-c4nc(C)no4)cccn23)c1	KDM5B inh 28.2µM
Cc1ccc(C(=O)N2CCN(Cc3ccccc3-c3ccc(C)c(Cl)c3)CC2)cc1	none (no result: KDM5B inh)
CC(=O)Nc1cccc(-c2cc3c(ccn3C)c(C(=O)NCc3c(C)cc(C)[nH]c3=O)n2)c1	KDM5B inh 14µM
CCOc1cc(C=O)ccc1OCc1ccc(C(=O)O)cc1	none (no result: HEK293 viab, IP6K1 inh, SNCA expr inhib)
COc1cc(O)ccc1-c1nc2ccc(Br)cn2c1Nc1ccccc1C	HEK293 viab 14µM, KDM5B inh inconclusive, SNCA expr inhib inconclusive
O=C(N[C@H]1CCN2C(=O)c3cc(/C=C/c4ccccc4)ccc3NC(=O)[C@H]12)C1CCCC1	KDM5B inh 31.6µM
COC(=O)CC1Oc2ccc(Cl)cc2-n2cc(-c3ccccc3)nc21 (stereo not drawn)	KDM5B inh inconclusive
O=C(CCc1nc(-c2ccc(F)cc2)no1)Nc1cccc(S(=O)(=O)NC2=NCCC2)c1	none (no result: HEK293 viab, IP6K1 inh, SNCA expr inhib)
CC(C)CCNC(=O)c1cccnc1N1CC2CC(C1)[C@H]1CCCC(=O)N1C2 (stereo partly drawn)	KDM5B inh inconclusive
Cc1ccc(CSc2nc3ccncc3n2Cc2nc(-c3ccccc3C)oc2C)cc1	KDM5B inh inconclusive, SNCA expr inhib 10µM
CN(c1cc(=O)c2ccnc(-c3ccccc3Oc3ccccc3)c2o1)C1CCOCC1	none
CCC1CN(C(=O)c2ccc3nc(-c4ccccc4)cn3c2)CCN1C(C)C (stereo not drawn)	KDM5B inh 28.2µM
CC1(C)[C@H](Cc2cc(COc3ccccc3)on2)C[C@@H]1NC(=O)c1cccs1	HEK293 viab inconclusive
O=C(CCS(=O)(=O)c1ccc2c(c1)OCCO2)Nc1cccc(F)c1	none (no result: HEK293 viab, IP6K1 inh, SNCA expr inhib)
O=C(CC1CNCCO1)N1CCc2nc(-c3ccc(Cl)cc3)[nH]c2C1 (stereo not drawn)	KDM5B inh 25µM
Cc1noc(C)c1-c1cc2c(cc(C)n2C)c(-c2ccc(CO)cc2)n1	none
